Results on eight molecules are retold here after PubChem BioAssay.

Structures are written as SMILES. Several values for one entry are separate records, joined by “and”; a condition that tells them apart may be missing. Equal entries are not always repeated. Activity calls are given as the source filed them.

Assay [1] is described as follows: optical density shifts of acrAB sulA E. coli – strain DRC41, OD650, 48 h, E. coli filamentation inducer project, primary screen (AID 1152).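 Further: E. coli MC1000 strain DRC41 lacking acrAB efflux pump and sulA.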 The following applies: higher = more signal, called active from +8 up or from −8 down.
The nature of assay [2]: probe aLefty1 binding on compound microarray – biochemical, small-molecule microarray, 635/667 nm fluorescence, primary screen (AID 1153).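 Further: score merges spot fluorescence with signal-to-noise ratio from the scanned slide images.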 To be noted: higher = more signal.
Assay [3] in a line: plasmodial surface anion channel blockers, osmotic lysis – cell-based, P. falciparum Indochina, OD700, 1 h, primary screen (AID 1154). The following applies: P. falciparum Indochina infected RBC osmotic lysis, higher = more signal, called active from +8 up or from −8 down.
Assay [4] is described as follows: plasmodial surface anion channel blockers, osmotic lysis – cell-based, P. falciparum Indochina, OD700, 2 h, primary screen (AID 1155).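 Further: lysis reports solute entry through the parasite surface anion channel PSAC.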 The following applies: P. falciparum Indochina infected erythrocytes, higher = more signal, called active from +8 up or from −8 down.
Assay [5] is described as follows: changes in parasitized red cell lysis, either direction – P. falciparum Indochina, OD700, 3 h, PSAC antagonist project, primary screen (AID 1156). To be noted: P. falciparum-infected erythrocytes, osmotic lysis, higher = more signal, called active from +8 up or from −8 down.
The nature of assay [6]: plasmodial surface anion channel blockers, osmotic lysis – cell-based, P. falciparum Indochina, OD700, 18 h, primary screen (AID 1157). The following applies: P. falciparum Indochina infected erythrocytes, osmotic lysis OD700, 18 h; higher = more signal, called active from +8 up or from −8 down.
Assay [7] is described as follows: S6 kinase pathway phospho-S6 level changes – cell-based, A549, cytoblot, luminescence, serum-stimulated, primary screen (AID 1158).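 Further: serum-stimulated A549 lung adenocarcinoma cells; signal is phosphorylated S6 detected by cytoblot immunostaining with HRP secondary.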 To be noted: 5 h, higher = more signal.
Assay [8] addresses NADPH oxidase 2 (Homo sapiens) (UniProt P04839). The assay is described as follows: compounds shifting NOX2 Amplex Red fluorescence – cell-based, HEK293-NOX2, PMA-stimulated, NOX inhibitor project, primary screen (AID 1159). Further: test concentration not given here. To be noted: 45 min, higher = more signal, called active from +8 up or from −8 down.
For assay [9], the target named is NADPH oxidase 4 (Homo sapiens) (UniProt Q9NPH5). The assay can be described thus: compounds shifting NOX4 Amplex Red fluorescence – cell-based, HEK293-NOX4, tetracycline-induced, NOX inhibitor project, primary screen (AID 1160). The following applies: HEK293-NOX4, Amplex Red H2O2 fluorescence, 45 min; higher = more signal, called active from +8 up or from −8 down.
NADPH oxidase 4 (Homo sapiens), sequence (Q9NPH5 whole entry, looked up): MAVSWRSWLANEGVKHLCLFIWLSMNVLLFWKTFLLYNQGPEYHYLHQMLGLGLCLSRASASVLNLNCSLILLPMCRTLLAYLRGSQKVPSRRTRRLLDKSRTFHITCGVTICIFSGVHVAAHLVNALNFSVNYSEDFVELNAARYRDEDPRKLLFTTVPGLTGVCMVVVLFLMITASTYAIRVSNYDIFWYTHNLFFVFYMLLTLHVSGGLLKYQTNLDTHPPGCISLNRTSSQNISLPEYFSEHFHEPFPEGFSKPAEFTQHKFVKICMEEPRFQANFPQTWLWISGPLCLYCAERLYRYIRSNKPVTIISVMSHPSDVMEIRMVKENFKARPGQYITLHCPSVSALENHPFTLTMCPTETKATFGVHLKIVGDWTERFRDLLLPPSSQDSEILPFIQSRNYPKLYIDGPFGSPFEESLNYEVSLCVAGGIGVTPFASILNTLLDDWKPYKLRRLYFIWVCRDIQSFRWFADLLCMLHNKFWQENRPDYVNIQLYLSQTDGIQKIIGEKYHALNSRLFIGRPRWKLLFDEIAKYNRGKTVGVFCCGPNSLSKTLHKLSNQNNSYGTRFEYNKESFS

Assay [10] has as its target NADPH oxidase 5 (Homo sapiens) (UniProt Q96PH1). The assay is described as follows: compounds shifting NOX5 Amplex Red fluorescence – cell-based, HEK293-NOX5, NOX inhibitor project, primary screen (AID 1161). The following applies: HEK293-NOX5, ionomycin, 45 min, higher = more signal.

NADPH oxidase 2 (Homo sapiens), sequence (P04839 whole entry, looked up): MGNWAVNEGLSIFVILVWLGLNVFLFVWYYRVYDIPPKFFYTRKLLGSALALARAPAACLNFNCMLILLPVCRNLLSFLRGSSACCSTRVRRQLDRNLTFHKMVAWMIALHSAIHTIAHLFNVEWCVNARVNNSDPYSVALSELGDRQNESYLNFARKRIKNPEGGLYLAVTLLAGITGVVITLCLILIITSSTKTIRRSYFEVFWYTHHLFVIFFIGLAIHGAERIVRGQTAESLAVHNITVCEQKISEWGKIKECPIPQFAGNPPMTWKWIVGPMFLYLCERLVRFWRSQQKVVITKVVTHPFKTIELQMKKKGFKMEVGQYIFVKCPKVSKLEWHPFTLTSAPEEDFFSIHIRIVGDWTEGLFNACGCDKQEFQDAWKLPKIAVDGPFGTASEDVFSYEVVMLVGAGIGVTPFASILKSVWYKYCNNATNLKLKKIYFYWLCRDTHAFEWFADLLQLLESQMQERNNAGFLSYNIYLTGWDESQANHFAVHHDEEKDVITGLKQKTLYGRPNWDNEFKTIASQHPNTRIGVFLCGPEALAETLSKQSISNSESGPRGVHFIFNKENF
NADPH oxidase 5 (Homo sapiens), sequence (Q96PH1 whole entry, looked up): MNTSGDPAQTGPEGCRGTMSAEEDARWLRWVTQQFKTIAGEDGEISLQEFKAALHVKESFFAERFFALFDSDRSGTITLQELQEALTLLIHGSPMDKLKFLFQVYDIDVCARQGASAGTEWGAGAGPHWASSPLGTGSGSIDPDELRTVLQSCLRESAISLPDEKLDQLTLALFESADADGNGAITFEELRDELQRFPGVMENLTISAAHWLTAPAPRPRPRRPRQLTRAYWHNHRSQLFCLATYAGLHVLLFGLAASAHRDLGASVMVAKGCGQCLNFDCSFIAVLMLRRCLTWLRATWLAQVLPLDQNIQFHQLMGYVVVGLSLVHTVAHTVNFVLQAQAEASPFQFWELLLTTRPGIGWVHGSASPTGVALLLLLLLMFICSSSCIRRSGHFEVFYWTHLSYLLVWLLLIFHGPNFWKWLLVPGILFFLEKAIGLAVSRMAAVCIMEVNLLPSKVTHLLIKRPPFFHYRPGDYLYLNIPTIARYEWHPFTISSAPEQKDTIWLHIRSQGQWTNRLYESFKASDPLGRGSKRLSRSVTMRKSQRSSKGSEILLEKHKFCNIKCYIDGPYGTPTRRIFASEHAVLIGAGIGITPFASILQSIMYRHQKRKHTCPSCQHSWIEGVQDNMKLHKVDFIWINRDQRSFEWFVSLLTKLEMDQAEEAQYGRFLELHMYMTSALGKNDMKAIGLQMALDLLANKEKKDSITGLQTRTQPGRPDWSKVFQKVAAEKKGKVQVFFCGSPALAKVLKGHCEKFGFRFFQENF

As to `COC(=O)C1=C(C)N(Cc2ccccc2)C2=C3C(=O)CCC[C@@H]3[C@@](O)(C(=O)OC)C(=O)N2[C@@H]1c1ccccc1`, the z-score in assay [1] was 0.941 (inactive) and 1.15 (inactive); in [3], -0.0542 (inactive) and 0.644 (inactive); in [4], 0.23 (inactive) and -0.736 (inactive); in assay [5], -0.689 (inactive) and 0.924 (inactive); in [6], 0.249 (inactive) and -0.767 (inactive); in assay [7] it was -0.0885 and 0.778. Moreover, the z-score is 1.08 (inactive) and -0.368 (inactive) in assay [8]; -0.0562 (inactive) and 0.13 (inactive) in assay [9]; -0.0435 and -0.704 in assay [10]. The composite z-score in assay [2] is -0.0275 and 0.106.

As for `CO[C@@H]1COC(=O)CC=C[C@H](C)[C@@H](NS(=O)(=O)c2ccc(C)cc2)COC(=O)CC=C[C@@H]1C`, the z-score in [1] is 0.578 (inactive) and 0.567 (inactive); in assay [3], 0.614 (inactive) and 0.595 (inactive); in assay [4], 0.281 (inactive) and -0.12 (inactive); in assay [5], -0.153 (inactive) and 0.571 (inactive); in assay [6], 0.401 (inactive) and 0.367 (inactive); in assay [7], -0.3 and -0.484. Besides, the z-score in assay [8] was 0.0381 (inactive) and 0.541 (inactive); in [9], 0.724 (inactive) and 0.493 (inactive); in assay [10], 0.423 and 0.277. In addition, the composite z-score in assay [2] is -0.186 and 0.0492.

`CCOC(=O)[C@H](CC(C)C)NC(=O)CCC1CC(OC(=O)NCc2cccc3ccccc23)CC2(CCCC(COC(=O)NCc3ccccc3)O2)O1` (stereo not given in full): the z-score was -0.42 (inactive) in [1]; 0.56 (inactive) in assay [3]; -0.166 (inactive) in assay [4]; -1.33 (inactive) in assay [5]; 0.097 (inactive) in [6]; -0.194 in assay [7]. Moreover, the z-score in assay [8] was 0.209 (inactive); in assay [9], 0.0251 (inactive); in assay [10], 0.281. In [2], the composite z-score was -0.393.

With `C=CCN(Cc1ccccc1)C(=O)C1N(CCOCCO)C(=O)C2C(C(=O)O)C3C=CC21O3` (stereo not given), the z-score in assay [1] is 2.01 (inactive) and 0.924 (inactive); in assay [3], -0.451 (inactive) and 0.417 (inactive); in assay [4], -1.31 (inactive) and -0.103 (inactive); in assay [5], -1.39 (inactive) and -0.519 (inactive); in assay [6] it was -1.71 (inactive) and 0.0394 (inactive); in assay [7], 0.506 and 0.245. The z-score in [8] is 1.22 (inactive) and 0.583 (inactive); in assay [9], -0.586 (inactive) and -2.52 (inactive); in assay [10] it was 0.93 and -0.825. Also, in [2], the composite z-score is 0.0429 and 0.101.

As to `C=CCN(C(=O)C(c1cccs1)N(C(=O)/C=C\C(=O)O)c1c(Cl)cccc1CO)c1ccc(OC)cc1` (stereo not given), the z-score in assay [1] is 1.42 (inactive) and -0.536 (inactive); in assay [3], -0.363 (inactive) and 2.52 (inactive); in assay [4] it was -1.53 (inactive) and 0.102 (inactive); in [5] it was -0.806 (inactive) and -0.455 (inactive); in assay [6], -1.39 (inactive) and 0.0841 (inactive); in assay [7] it was 0.312 and 0.429. Besides, the z-score was -0.102 (inactive) and -0.012 (inactive) in [8]; -1.08 (inactive) and -1.05 (inactive) in [9]; 0.145 and 0.141 in assay [10]. The composite z-score in assay [2] was 0.188 and 0.207.

With `Cc1cc2c(nc1C)CCCN2CC(C)ON=C[C@@H](C)[C@H](OCc1ccccc1)C(C)C` (stereo not given in full), the z-score in [1] is -0.434 (inactive); in assay [3], 0.376 (inactive); in assay [4] it was -0.0677 (inactive); in assay [5], -0.108 (inactive); in assay [6] it was 0.294 (inactive); in assay [7] it was -0.775. Moreover, the z-score in assay [8] was 0.231 (inactive); in assay [9], -0.217 (inactive); in assay [10] it was 0.00713. Besides, the composite z-score in assay [2] is -0.0984.

As for `CCOC(=O)C[C@H]1[C@H](OC(=O)c2ccccc2-c2ccccc2)[C@@H](NC(=O)Cc2ccc(OC)cc2)c2cc(OCCCO)ccc2N1C(=O)Cc1ccc(OC)cc1`, the z-score in assay [1] was 2.52 (inactive) and -0.448 (inactive); in [3], 2.32 (inactive) and 2.14 (inactive); in assay [4], -0.672 (inactive) and 0.269 (inactive); in [5] it was 0.308 (inactive) and -0.142 (inactive); in [6], -1.18 (inactive) and 0.255 (inactive); in assay [7] it was 0.551 and -0.0127. Further, the z-score was 1.61 (inactive) and 0.265 (inactive) in [8]; -0.904 (inactive) and 0.828 (inactive) in [9]; 1.79 and 0.274 in assay [10]. Further, the composite z-score in [2] is 0.349 and -0.0601.

With `CC(C)=CCCC(C)=CCON=C1C[C@@H](O)[C@@H](O)[C@@H]2[C@@H]3C(=O)N([C@@H](C)c4ccccc4)C(=O)[C@@H]3CC[C@H]12`, the z-score was -0.125 (inactive) in assay [1]; 11.1 (active) in assay [3]; 0.362 (inactive) in [4]; 1.3 (inactive) in [5]; -0.944 (inactive) in assay [6]; 1.27 in [7]. For the same molecule, the z-score was -1.06 (inactive) in assay [8], -0.306 (inactive) in [9] and -4.23 in [10]. In addition, the composite z-score in assay [2] was -0.0603.
